What follows are sequences tested against NTRK3 (assay: pooled miR-30 sensor sort-seq; sequence = guide strand). Conditions: shRNA.
Also: reference of the scale not given here.

| Sequence | sensor-assay potency score (higher = more potent) |
| --- | --- |
| TTGACAGGTTTATATAACGCAA | -0.787 |
| TAGAACTTGACAATGTGCTCAT | 0.762 |
| TTGTGGGTCACAGTGATAGGAG | -0.852 |
| TAGAGCTCCATGTCCACGGCGT | 0.00985 |
| TTCACTAGCAGATTCGCTCCAA | 0.574 |
| TCTCTGTAGTGAACTTCCGGTA | -0.729 |
| TTGATCTCAGTCTTGCTGCAGA | 0.132 |
| TTCATTCCAAATTTGGACCGTC | 0.838 |
| TTTGTAGATCTCCTTGATGTTC | -1.01 |
| TTAATGTGCTGCACATACGTGT | 0.37 |

The sequences below were run against NUDT12 in the same assay as above. Conditions: shRNA.

| Sequence | sensor-assay potency score (higher = more potent) |
| --- | --- |
| TTTTGCTTTCTCTAGAATCTTA | 0.0347 |
| TATTATTACATTCATTTCCAGT | -0.883 |
| TTAAATATGTAAATCTGCCTGG | 0.199 |
| TAGTAAATTAGCTATATGCTTA | -0.516 |
| TTTAACATTATGAAAACCTGGA | 0.224 |
| TTAATTTCTGTAGACACTGCTA | 0.0613 |
| TTAACTTGGCAATATCTCCTTC | 0.732 |
| TTTCTCTAGAATCTTACTGATT | -0.991 |
| TAATAGTATGCTTTTCTCCTTC | 0.381 |
| TATATTGACAACTTAAAGGTAA | -0.0673 |
| TATATCTGTGTAGTTCAGCTGA | 0.275 |

Each sequence was assayed against NUDT17 in the same assay as above. Conditions: shRNA.

| Sequence | sensor-assay potency score (higher = more potent) |
| --- | --- |
| ATACAGAACAATGTGATGGTAT | 0.6 |
| TAGCAAGACAGTCTTGTCGCTG | -0.0193 |
| TTCCACTGCAAGGACAGAGGGT | -0.741 |
| AGCAAGACAGTCTTGTCGCTGG | -0.353 |
| TTAGCAAGACAGTCTTGTCGCT | 0.135 |
| TTGAGGGCAAACTTGGTTCCAG | -0.0646 |
| TAAGCTGCACTTTTACACGGTG | -0.247 |
| TTCTCGAAGCCCTCCGTCCAGC | -1.17 |
| TCTCTGTCCCATCCTCTGCGGC | -1.35 |
| TTGTCCTCTGCCATGGTTGGGA | -0.492 |
| TTTGGGTTTGGTTGGATCCGGG | -0.403 |
| TGTTCCATTCTTCCTTTGCTGG | -1.04 |

These sequences were tested against NUDT18 in the same assay as above. Conditions: shRNA.

| Sequence | sensor-assay potency score (higher = more potent) |
| --- | --- |
| TAGCTCTTGGGGCAGAATGAGA | -1.69 |
| TTACTCAGCAACGTGCTCCTCC | 0.514 |
| TTGCAGGTCTTCCTCCATCACC | -1.52 |
| TGTCTCGGGCTCACAGTGCAGC | -1.13 |
| ACTAACACCCACACTGTCTGGG | -0.0585 |
| AACTTTTGGGGGTTCATCCTGG | -0.225 |
| ATCACTGTGATCTCGGCCCAGG | -0.975 |

Source: the OligoGym collection
